Assay results reported in PubChem BioAssay (NCATS).
Records with an inconclusive call do not appear. The source made the active and inactive calls. Unless noted, the call rests on the fitted dose curve.

What was measured:
[1] = qHTS for Inhibitors of the Functional Ribonucleoprotein Complex (vRNP) of Lassa (LASV) Arenavirus: Viability assay - alamar blue signal for LASV Primary Screen (AID 1347083; calls by dose curve; tested in HEK293 reporter line; further: nearly all actives have a fitted effect of over 80% in size); details: cell viability, alamar blue fluorescence (LASV minigenome counter-screen); series mostly up to 57.5 µM
[2] = qHTS for Inhibitors of the Functional Ribonucleoprotein Complex (vRNP) of Lymphocytic Choriomeningitis Arenaviruses (LCMV): Viability assay - alamar blue signal for LCMV Primary Screen (AID 1347085; calls by dose curve; tested in HEK293 reporter line; further: nearly all actives have a fitted effect of over 80% in size); details: alamar blue viability counter-screen, LCMV vRNP screen cells; series mostly up to 57.5 µM
[3] = molecular target: Nucleoprotein (Lymphocytic choriomeningitis virus (strain Armstrong)) (UniProt P09992); assay: qHTS for Inhibitors of the Functional Ribonucleoprotein Complex (vRNP) of Lymphocytic Choriomeningitis Arenaviruses (LCMV): LCMV Primary Screen - GLuc reporter signal (AID 1347086); details: LCMV minigenome vRNP cell assay, Gaussia luciferase reporter; series mostly up to 57.5 µM; further: nearly all actives have a fitted effect of over 70% in size
Nucleoprotein (Lymphocytic choriomeningitis virus (strain Armstrong)), sequence (P09992 whole entry, looked up): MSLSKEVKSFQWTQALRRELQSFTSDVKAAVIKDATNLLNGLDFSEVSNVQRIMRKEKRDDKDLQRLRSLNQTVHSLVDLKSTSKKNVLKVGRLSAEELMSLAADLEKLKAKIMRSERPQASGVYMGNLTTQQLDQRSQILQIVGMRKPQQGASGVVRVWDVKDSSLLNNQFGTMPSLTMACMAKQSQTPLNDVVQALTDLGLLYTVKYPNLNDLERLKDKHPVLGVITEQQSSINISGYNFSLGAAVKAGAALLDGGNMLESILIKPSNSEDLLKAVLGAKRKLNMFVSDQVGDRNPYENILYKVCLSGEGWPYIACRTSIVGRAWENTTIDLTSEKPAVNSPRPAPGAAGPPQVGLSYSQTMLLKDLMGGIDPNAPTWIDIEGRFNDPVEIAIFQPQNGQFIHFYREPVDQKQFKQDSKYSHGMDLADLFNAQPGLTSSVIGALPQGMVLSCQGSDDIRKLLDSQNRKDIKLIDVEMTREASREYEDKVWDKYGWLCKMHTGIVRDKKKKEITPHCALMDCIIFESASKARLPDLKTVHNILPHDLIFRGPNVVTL

Measured: Potency

CN1CCN(c2c(F)cc3c(=O)c(C(=O)O)cn4c3c2SCC4)CC1
inactive: all assays above

CN1C[C@@H]2C[C@H]1CN2c1cc2c(cc1F)c(=O)c(C(=O)O)cn2C1CC1
inactive: all assays above

COc1cccc(OC)c1C(=O)N[C@@H]1C(=O)N2[C@@H]1SC(C)(C)[C@@H]2C(=O)O
inactive: all assays above

O=C(O)c1cc(=O)c2ccccc2o1
inactive: all assays above

CCOc1nc2cccc(C(=O)O)c2n1Cc1ccc(-c2ccccc2-c2nn[nH]n2)cc1
inactive: all assays above

CC(CCc1ccccc1)NCC(O)c1ccc(O)c(C(N)=O)c1 (stereo not given)
inactive: all assays above

Cc1ccc(C(=O)C(=O)O)cc1C
inactive: all assays above

COc1ccccc1OCC(O)CO (stereo not given)
inactive: all assays above

COc1ccc2c(c1)c(CC(=O)OC/C=C(\C)CC/C=C(\C)CCC=C(C)C)c(C)n2C(=O)c1ccc(Cl)cc1
inactive: all assays above

CC(=O)SCC(CC(=O)c1ccc(C)cc1)C(=O)O (stereo not given)
inactive: all assays above

CC(CN(C)C)C(C)(O)Cc1ccc(Cl)cc1 (stereo not given)
inactive: all assays above

Cc1c(I)c(=O)n(-c2ccccc2)n1C
inactive: all assays above

CCn1ccc(NS(=O)(=O)c2ccc(N)cc2)nc1=O
inactive: all assays above

NCCc1ccn[nH]1
inactive: all assays above

O=C(O)CSCC(=O)NC1CCSC1=O (stereo not given)
inactive: all assays above

COc1ccc(-c2ccc3cc(C(=O)O)ccc3c2)cc1C12CC3CC(CC(C3)C1)C2
inactive: all assays above

NC(N)=NC(=O)Cc1c(Cl)cccc1Cl
inactive: all assays above

COc1cc(C(=O)NC2CCCNC2)cc(OC)c1OC (stereo not given)
inactive: all assays above

CC1(C)S[C@@H]2[C@H](NC(=O)C(c3ccccc3)S(=O)(=O)O)C(=O)N2[C@H]1C(=O)O (stereo not given in full)
inactive: all assays above

Oc1ccc(OCc2ccccc2)cc1
inactive: all assays above

Cc1oc(=O)oc1CN1CCN(c2cc3c(cc2F)c(=O)c(C(=O)O)c2n3C(C)S2)CC1 (stereo not given)
inactive: all assays above

CN(C)CCOC(=O)C(c1ccccc1)C1(O)CCCC1 (stereo not given)
inactive: all assays above

CC(=O)Nc1c(I)cc(I)c(C(=O)O)c1I
inactive: all assays above

N[C@@H](Cc1cc(I)c(Oc2ccc(O)c(I)c2)c(I)c1)C(=O)O
inactive: all assays above

OC[C@@H](O)[C@@H](O[C@@H]1O[C@H](CO)[C@H](O)[C@H](O)[C@H]1O)[C@H](O)[C@@H](O)CO
inactive: all assays above

COCCOCC(OC)OC
inactive: all assays above

OC[C@H]1O[C@H](O[C@]2(CCl)O[C@H](CCl)[C@@H](O)[C@@H]2O)[C@H](O)[C@@H](O)[C@H]1Cl
inactive: all assays above

Cc1nnc(SCC2=C(C(=O)O)N3C(=O)[C@@H](NC(=O)Cn4cnnn4)[C@H]3SC2)s1
inactive: all assays above

CCCCC(=O)OCC(=O)[C@H]1[C@H](C)C[C@H]2[C@@H]3C[C@H](F)C4=CC(=O)C=C[C@]4(C)[C@@]3(F)[C@@H](O)C[C@@]21C
inactive: all assays above

CCS(=O)(=O)c1ccc(OC)c(C(=O)OC)c1
inactive: all assays above
